Molecules are shown by their SMILES. The panel holds about 83,000 compounds, 20% with a hit somewhere; the sample as a whole holds those more often.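 48-hour exposure, single concentration, 96-well plates; percent growth endpoint where 0 means no net growth. Active: below 10.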 Unmarked numbers belong to inactive results. The source made the active and inactive calls.

Some test systems named below: DU-145 prostate; K-562 leukemia; MALME-3M melanoma; MDA-MB-231 breast; RXF 393 renal; SF-268 CNS; SF-295 CNS; SF-539 CNS; UACC-257 melanoma; M14 melanoma; HCT-15 colon; HT29 colon; SNB-75 CNS; SNB-19 CNS; U251 CNS; SK-MEL-5 melanoma; UACC-62 melanoma; LOX IMVI melanoma; SK-MEL-28 melanoma; PC-3 prostate.
Experiment in all cases: NCI-60 one-dose screen, 48 h (100 = growth as untreated, 0 = no growth, -100 = all killed)
Common to all, as to conditions: 10 µM unless noted

Regarding `COc1cccc(-c2nc3sccn3c2-c2ccnc(NCCNC(=O)c3ccccc3)n2)c1`, the growth in the experiment with DU-145 prostate was 100%; in the experiment on K-562 leukemia, 67.5%; in the experiment with MALME-3M melanoma, 26.7%; in the experiment on MDA-MB-231 breast it was 83.5%; with RXF 393 renal, 86.3%; in the experiment with SF-268 CNS it was 92.7%. For the same compound, the growth in the experiment on SF-295 CNS was 85.4%; in the experiment with SF-539 CNS it was 97.7%; with UACC-257 melanoma it was 69.7%; with M14 melanoma, 40.1%; with HCT-15 colon, 81.9%; in the experiment with HT29 colon, 53.5%. Besides, the growth in the experiment on SNB-75 CNS was 92.6%; with SNB-19 CNS it was 110%; in the experiment with U251 CNS it was 102%; with SK-MEL-5 melanoma it was 55.3%; in the experiment on UACC-62 melanoma it was 24.6%; with LOX IMVI melanoma, 54.7%. For the same compound, the growth in the experiment with SK-MEL-28 melanoma is 64.2%.

On to `NC(CCCC(N)C(=O)c1ccccc1)C(=O)O` (configuration not stated), for which the growth in the experiment on DU-145 prostate is 105%; with K-562 leukemia, 98.9%; in the experiment on MALME-3M melanoma it was 95.9%; with MDA-MB-231 breast it was 109%; in the experiment with RXF 393 renal it was 112%; in the experiment with SF-268 CNS, 99.6%. Besides, the growth is 102% with SF-295 CNS; 97.5% in the experiment with SF-539 CNS; 82.5% in the experiment with UACC-257 melanoma; 102% in the experiment on M14 melanoma; 107% in the experiment on HCT-15 colon; 73.3% in the experiment on HT29 colon. Moreover, the growth is 97.1% in the experiment on SNB-75 CNS; 110% in the experiment on SNB-19 CNS; 102% in the experiment on U251 CNS; 107% in the experiment with SK-MEL-5 melanoma; 99.9% in the experiment on UACC-62 melanoma; 99.8% in the experiment on LOX IMVI melanoma. In addition, the growth with SK-MEL-28 melanoma was 103%.

As for `CN(C)CCCOc1c(Br)cc(/C=C/C(=O)N(C)CCc2cc(Br)c(OCCCN(C)C)c(Br)c2)cc1Br`, the growth with DU-145 prostate was 40.5%; in the experiment on K-562 leukemia it was -48.7% (active); with MALME-3M melanoma, -62.4% (active); in the experiment with MDA-MB-231 breast, 23.7%; in the experiment on RXF 393 renal, 59.6%; in the experiment with SF-268 CNS it was 52.5%. Also, the growth was 60.9% in the experiment on SF-295 CNS; -75.5% (active) with SF-539 CNS; 71.7% in the experiment on UACC-257 melanoma; -68.1% (active) in the experiment on M14 melanoma; 9.92% (active) in the experiment on HCT-15 colon; -19.1% (active) in the experiment on HT29 colon. Moreover, the growth is 73.3% with SNB-75 CNS; 48.6% in the experiment with SNB-19 CNS; 65.1% with PC-3 prostate; 64.4% in the experiment on SK-MEL-5 melanoma; -26.5% (active) with UACC-62 melanoma; -23.1% (active) with LOX IMVI melanoma. In the experiment on SK-MEL-28 melanoma, the growth was -49.4% (active).

As for `COc1ccc(CCNC=O)cc1OC`, the growth is 102% with DU-145 prostate; 115% in the experiment with K-562 leukemia; 90% with MALME-3M melanoma; 112% with MDA-MB-231 breast; 87.9% in the experiment on RXF 393 renal; 104% in the experiment on SF-268 CNS. Further, the growth was 103% with SF-295 CNS; 91.5% with SF-539 CNS; 108% with UACC-257 melanoma; 100% in the experiment with M14 melanoma; 103% in the experiment with HCT-15 colon; 114% in the experiment with HT29 colon. In addition, the growth in the experiment with SNB-75 CNS is 80.7%; with SNB-19 CNS, 92.4%; with PC-3 prostate, 100%; with SK-MEL-5 melanoma it was 95.5%; with UACC-62 melanoma it was 103%; in the experiment with LOX IMVI melanoma it was 98.1%. Also, in the experiment on SK-MEL-28 melanoma, the growth was 106%.

Turning to `COc1ccc(-c2c(C#N)cnc(N)c2-c2nc3cc(C)c(C)cc3[nH]2)cc1`, the growth in the experiment on DU-145 prostate is 37.4%; in the experiment with K-562 leukemia it was 51.6%; in the experiment on MALME-3M melanoma, 45.9%; with MDA-MB-231 breast, 53.4%; in the experiment on RXF 393 renal it was 56.6%; in the experiment on SF-268 CNS, 57.1%. Moreover, the growth is 27.3% in the experiment on SF-295 CNS; 92% in the experiment on SF-539 CNS; 70% in the experiment with UACC-257 melanoma; 51.2% with M14 melanoma; 60.3% in the experiment with HCT-15 colon; 37.3% in the experiment on HT29 colon. The growth in the experiment on SNB-75 CNS was 84.2%; with SNB-19 CNS it was 67.6%; in the experiment on U251 CNS, 1.05% (active); in the experiment on SK-MEL-5 melanoma, 32.2%; in the experiment with UACC-62 melanoma, 56.1%; in the experiment on LOX IMVI melanoma, 59.6%. In addition, in the experiment with SK-MEL-28 melanoma, the growth was 77%.

Consider `CCC1S/C(=N\N=C(/C)c2cc3ccccc3o2)N(c2ccccc2)C1=O` (configuration not stated), for which the growth with DU-145 prostate was 161%; with K-562 leukemia it was 79.8%; with MALME-3M melanoma, 105%; in the experiment on MDA-MB-231 breast it was 85.4%; in the experiment on RXF 393 renal, 98.7%; with SF-268 CNS, 202%. Further, the growth with SF-295 CNS was 128%; in the experiment on SF-539 CNS it was 135%; with UACC-257 melanoma it was 118%; with M14 melanoma, 101%; in the experiment on HCT-15 colon, 107%; in the experiment with HT29 colon, 98%. Moreover, the growth with SNB-75 CNS is 102%; in the experiment on SNB-19 CNS it was 100%; in the experiment with U251 CNS, 96.7%; in the experiment with SK-MEL-5 melanoma, 83.9%; in the experiment with UACC-62 melanoma it was 79.5%; with LOX IMVI melanoma, 93.7%. For the same compound, the growth in the experiment on SK-MEL-28 melanoma is 114%.

As for `CC1CCC(C(C)C)C(NN)C1` (configuration not stated), the growth in the experiment with DU-145 prostate was 109%; with K-562 leukemia, 92.2%; in the experiment on MALME-3M melanoma it was 112%; in the experiment on MDA-MB-231 breast, 108%; in the experiment with RXF 393 renal it was 115%; in the experiment on SF-268 CNS, 107%. In addition, the growth is 107% with SF-295 CNS; 103% in the experiment on SF-539 CNS; 78.6% in the experiment with UACC-257 melanoma; 102% with M14 melanoma; 104% in the experiment on HCT-15 colon; 77.1% in the experiment on HT29 colon. The growth in the experiment on SNB-75 CNS was 103%; with SNB-19 CNS, 106%; in the experiment with PC-3 prostate it was 93.9%; in the experiment on SK-MEL-5 melanoma, 102%; with UACC-62 melanoma, 96.7%; in the experiment on LOX IMVI melanoma it was 103%. Also, the growth in the experiment on SK-MEL-28 melanoma was 111%.

As for `O=C(C[n+]1cccc(Br)c1)c1ccc2c(c1)CCCC2`, the growth in the experiment on DU-145 prostate was 110%; in the experiment on K-562 leukemia, 100%; in the experiment on MALME-3M melanoma, 96.6%; in the experiment on MDA-MB-231 breast, 99.4%; in the experiment on RXF 393 renal, 117%; with SF-268 CNS, 103%. Besides, the growth was 104% with SF-295 CNS; 98.6% in the experiment on SF-539 CNS; 112% in the experiment with UACC-257 melanoma; 92.4% with M14 melanoma; 99.4% with HCT-15 colon; 80.7% in the experiment with HT29 colon. In addition, the growth in the experiment on SNB-75 CNS is 101%; in the experiment on SNB-19 CNS, 108%; in the experiment with PC-3 prostate, 94.3%; with SK-MEL-5 melanoma, 99.2%; with UACC-62 melanoma, 104%; in the experiment with LOX IMVI melanoma, 97.1%. The growth with SK-MEL-28 melanoma is 105%.

The values above are taken from PubChem BioAssay (NCI).
